This note sets out measurements from PubChem BioAssay (NCI).

Compounds without any hit were thinned out: in the full panel of roughly 83,000, 20% have a hit.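 Percent growth is the endpoint: 0 to 100 indicates growth inhibition (40 means 60% inhibition), 0 means no net growth, and negative values indicate cell death.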 Values without a mark were called inactive. Activity calls are given as the source filed them. Rule for the calls: active = growth percent below 10; inactive = the rest.

Experiment in all cases: NCI-60 one-dose screen, 48 h (100 = growth as untreated, 0 = no growth, -100 = all killed)
Common to all, as to conditions: 10 µM unless noted

Test [1] deals with BT-549 breast.
Test [2] relates to MDA-MB-435 melanoma.
In test [3] the test system is SW-620 colon.
Test [4] concerns MCF7 breast.
The test system of test [5] is HCT-116 colon.
The test system of test [6] is HCC-2998 colon.
The test system of test [7] is KM12 colon.

Take `COc1ccc(-c2nc3ccc(-c4nc5ccc(N6CCN(C)CC6)cc5[nH]4)cc3[nH]2)cc1OC`: the growth is 63% in test [1]; 41.9% in test [2]; 49.2% in test [3]; 21.1% in test [4]; 23.5% in test [5]; 77.7% in test [6]. Moreover, in test [7], the growth is 97.8%.
Consider `CC(=O)c1cc(C(=O)c2ccc3c(c2)Sc2ccccc2N3)n2ccccc12`, for which the growth was 45.8% in test [1]; -9.84% (active) in test [2]; 23.9% in test [3]; 24.7% in test [4]; 9.91% (active) in test [7].
Consider `Cc1cc(N[C@@H]2CCC[C@H](Nc3ccnc4cc(Cl)ccc34)C2)nc(N2CCCCCC2)n1`, for which the growth in test [1] was -87.9% (active); in test [2] it was -91.7% (active); in test [3], -76.5% (active); in test [4] it was -63.1% (active); in test [5], -88.6% (active); in test [6], -83.7% (active). The growth in test [7] was -39% (active).
With `CCC([N+](=O)[O-])S(=O)(=O)c1ccc(C)cc1` (stereo not drawn), the growth in test [1] was 109%; in test [2] it was 113%; in test [3], 104%; in test [4], 101%; in test [5], 98.7%; in test [6], 64.5%. In addition, the growth in test [7] was 136%.
Turning to `COc1cccc2c1C(=O)c1c(O)c3c(c(O)c1C2=O)C[C@](O)(C(=O)CO)C[C@H]3O[C@@H]1C[C@@H](NC(=O)CCCCCN(C)C2(c3ccc(F)cc3)CC3CCC2C3)[C@H](O)[C@@H](C)O1` (stereo partly drawn), the growth in test [1] is 52%; in test [2] it was -17.9% (active); in test [3], -74.9% (active); in test [4], -46.2% (active); in test [5] it was -91.8% (active); in test [7], -68.5% (active).
In the case of `COc1ccc(CN2c3ccccc3Sc3ccccc32)c(C(F)(F)F)c1`, the growth is 53.5% in test [1]; -33.6% (active) in test [2]; 25.8% in test [3]; 24.5% in test [4]; 7.74% (active) in test [5]; 20% in test [7].
On to `C=C1C(=O)O[C@H]2[C@H]1CC/C(C=Nc1ccc(C(F)(F)F)cc1N)=C\CC[C@@]1(C)O[C@@H]21`, for which the growth in test [2] was 0.426% (active); in test [3], -32% (active); in test [4] it was 10.7%; in test [5], -77.1% (active); in test [7], 20.3%.
As to `COc1cccc(C2=NN3C(C2)c2cc(Br)cc(OC)c2OC32CCN(Cc3ccccc3)CC2)c1` (stereo not drawn), the growth in test [1] is 110%; in test [2], 98.3%; in test [3] it was 96.3%; in test [4], 96.3%; in test [5], 114%; in test [6], 99.2%. For the same molecule, in test [7], the growth was 103%.
With `CCNc1ncnc2c1cnn2C1CCCO1` (stereo not drawn), the growth in test [1] is 105%; in test [2], 103%; in test [3], 100%; in test [4], 102%; in test [6], 109%; in test [7], 99.1%.
With `Fc1ccc(CNc2cccc3[nH]c(C(F)(F)F)nc23)cc1`, the growth in test [1] was 99%; in test [2], 95.7%; in test [3], 94.6%; in test [4], 92.4%; in test [5], 95.8%; in test [6], 119%. The growth in test [7] is 90.6%.
On to `Cc1cc(C)nc(SC2=C(Nc3ccc(O)cc3)C(=O)N(Cc3ccccc3)C2=O)n1`, for which the growth was 63.9% [40 µM] in test [1]; 80.1% [40 µM] in test [2]; 113% [40 µM] in test [3]; 77.1% [40 µM] in test [4]; 95.4% [40 µM] in test [5]; 103% [40 µM] in test [7].
In the case of `O=C1/C(=C/c2ccccc2)SC(=S)N1CCc1ccc(O)cc1`, the growth in test [1] is 106%; in test [2], 96.2%; in test [3], 95.6%; in test [4], 112%; in test [5], 95.9%; in test [6] it was 107%. Also, the growth in test [7] is 87.8%.
For the molecule `COc1cccc(-c2nc3sccn3c2-c2ccnc(NCCCNS(=O)(=O)c3cccc(Cl)c3)c2)c1`, the growth in test [1] is 20.2%; in test [2], 37.4%; in test [3], 67.5%; in test [4] it was 44.4%; in test [5] it was 34%; in test [6] it was 81.6%. Also, the growth in test [7] was 64.8%.
Regarding `N#C/C(=C\c1ccc(-c2ccc(Cl)c(Cl)c2)o1)c1nc(-c2ccco2)cs1`, the growth in test [1] was 109%; in test [2], 103%; in test [3], 103%; in test [4], 12.5%; in test [6], 0.932% (active); in test [7] it was 50.6%.
With `O=C(/C=C/c1ccccc1)c1ccc(O)c(CN2CCN(c3cc4c(cc3F)c(=O)c(C(=O)O)cn4C3CC3)CC2)c1`, the growth was 28.2% in test [1]; 18.6% in test [2]; 23.4% in test [3]; 8% (active) in test [4]; 3.95% (active) in test [5]; 41.2% in test [6]. In addition, the growth in test [7] was 31.8%.
For the molecule `NC(=O)c1cc(Cl)ccc1NC(=O)/C=C/c1ccccc1`, the growth in test [2] was -13.3% (active); in test [3], 26.1%; in test [4], 10.9%; in test [5], 29.2%; in test [6], 60.1%; in test [7], 9.48% (active).
For the molecule `COc1cc(-c2nn(-c3ccc(Br)cc3)cc2C(=O)O)ccc1O`, the growth in test [1] was 98.8%; in test [2], 97%; in test [3], 105%; in test [4] it was 81.5%; in test [5] it was 97.9%; in test [6] it was 108%. Moreover, the growth in test [7] is 94.8%.
With `C=C(C)[C@@H]1CC[C@]2(C(=O)OC)CC[C@]3(C)[C@H](CC[C@@H]4[C@@]5(C)C/C(=C/c6ccc(OC)cc6)C(=O)C(C)(C)[C@@H]5CC[C@]43C)[C@@H]12`, the growth is 96.6% in test [1]; 72.1% in test [2]; 62.5% in test [3]; 49.1% in test [4]; 41.8% in test [5]; 92.4% in test [6]. Moreover, the growth in test [7] is 94.3%.
As for `O=C1OC(c2ccccc2)C(O)=C1c1ccccc1` (stereo not drawn), the growth in test [1] is 111%; in test [2] it was 105%; in test [3], 110%; in test [4], 95.4%; in test [5], 107%; in test [6], 127%. Also, the growth in test [7] is 95.7%.
Turning to `COc1ccc(-c2nn(-c3ccc(Cl)cc3)cc2-c2nc3ccccc3[nH]2)cc1`, the growth in test [1] is 113%; in test [2], 97.7%; in test [3], 84.6%; in test [4], 74.3%; in test [5], 87%; in test [6], 109%. The growth in test [7] is 102%.
Consider `COc1cc2c(cc1-c1c(C)noc1C)ncc1nc(-c3ccccn3)n([C@H](C)COC(F)F)c12`, for which the growth in test [1] was 57.7%; in test [2], 46.4%; in test [3], 65.1%; in test [4], 19.7%; in test [5], 35.5%; in test [6] it was 49%. Further, the growth in test [7] was 47.4%.
With `CSc1nc(-c2cccc(NC(=O)CCl)c2)c(C#N)c(=O)n1C`, the growth in test [1] is 53.4%; in test [2], 54.5%; in test [3] it was 27.3%; in test [4], 20.6%; in test [5], 7.55% (active); in test [6], 116%. For the same molecule, the growth in test [7] is 98.5%.
For the molecule `O=c1ccccc(-c2ccc(Br)cc2)c1O`, the growth in test [1] was 23.8%; in test [2] it was 25.8%; in test [3], 26.8%; in test [4], 14.3%; in test [5], 18.6%; in test [6] it was 41.5%. Moreover, in test [7], the growth is 24.6%.
Take `Cc1ccc2c(c1)C(=O)/C(=C/c1cccc(OCC(=O)c3ccc(Cl)cc3)c1)CS2`: the growth is 101% in test [1]; 65.3% in test [2]; 25.1% in test [3]; 47.4% in test [4]; 52.9% in test [5]; 60.3% in test [7].
Consider `N#Cc1cnn(-c2nc3c(Cl)cccc3s2)c1N`, for which the growth was 90.4% in test [1]; 87.1% in test [2]; 94.7% in test [3]; 68.1% in test [4]; 61.7% in test [5]; 91.1% in test [6]. In test [7], the growth is 88.7%.
Regarding `CSc1ccc(SC2c3ccc(C)cc3Oc3nc(N)c(C#N)c(N)c32)cc1` (stereo not drawn), the growth is -87.2% (active) in test [1]; -86.7% (active) in test [2]; -68.1% (active) in test [3]; -52.2% (active) in test [4]; -88.2% (active) in test [6]; -42.3% (active) in test [7].
For the molecule `COc1ccc(C(=O)c2sc3nc(C)cc(C)c3c2N)cc1OC`, the growth in test [1] was 93.2%; in test [2], 91.8%; in test [3] it was 99.5%; in test [4] it was 84%; in test [6] it was 99.1%; in test [7], 94.3%.
As to `CC1=C[C@H]2c3c(c(O)c(O)c4oc(-c5ccccc5)cc(=O)c34)[C@H](c3cc(O)c(O)c4oc(-c5ccccc5)cc(=O)c34)[C@H]2C(C)(C)C1`, the growth in test [2] was -32.9% (active); in test [3], 7.43% (active); in test [4], 9.62% (active); in test [5] it was -56.3% (active); in test [6], 0.939% (active); in test [7] it was -14.9% (active).
As for `COc1cc(-c2nc3ccccc3[nH]2)ccc1OCc1nnc(-c2ccc(CC(C)C)cc2)o1`, the growth in test [1] was 88.5%; in test [2] it was 98%; in test [3], 103%; in test [4] it was 79.6%; in test [6] it was 119%; in test [7] it was 102%.
